For one test, the system named is Staphylococcus aureus. In words: Antibacterial activity against Staphylococcus aureus MRSA ATCC 43300 (CO-ADD:GP_020); MIC in CAMBH media using NBS plates, by Resazurin F(560/590). The note with it: Concentration 20 uM, ASSAY_TEST Inhibition of Bacterial Growth, detection method Resazurin, Fluorescence (ex560/em590), MEDIA CAMHB, plate type 384well, CORNING #3640, time 18 hr. It counts as functional. (Alamar Blue is a resazurin reagent that responds to reducing activity.)

Another test relates to Acinetobacter baumannii. Nature of the test: Antibacterial activity against Acinetobacter baumannii ATCC 19606 (CO-ADD:GN_034); MIC in CAMBH media using NBS plates, by Resazurin F(560/590). It is filed as functional. The conditions noted are these: Concentration 20 uM, ASSAY_TEST Inhibition of Bacterial Growth, detection method Resazurin, Fluorescence (ex560/em590), MEDIA CAMHB, plate type 384well, CORNING #3640, time 18 hr.

A further test relates to Escherichia coli. In words: Antibacterial activity against Escherichia coli ATCC 25922 (CO-ADD:GN_001); MIC in CAMBH media using NBS plates, by Resazurin F(560/590). It counts as functional. The note with it: Concentration 20 uM, ASSAY_TEST Inhibition of Bacterial Growth, detection method Resazurin, Fluorescence (ex560/em590), MEDIA CAMHB, plate type 384well, CORNING #3640, time 18 hr.

For another test, the system named is Klebsiella pneumoniae. The conditions noted are these: Concentration 20 uM; ASSAY_TEST Inhibition of Bacterial Growth; detection method Absorption (OD600); MEDIA CAMHB; plate type 384well; NBS; CORNING #3640; time 18 hr.
A further test relates to Candida albicans. The conditions noted are these: 20 µM.
The subject of another test is Cryptococcus neoformans. The conditions noted are these: Concentration 20 uM; ASSAY_TEST Inhibition of Fungal Growth; detection method Resazurin; Absorption (OD600-OD570); plate type 384well; NBS; CORNING #3640.

For part of these data: Entries with a potency or affinity are not part of this list.

In general, Inhibition refers to the change of the read-out against control, counted positive when it falls. For `Nc1ccc(Nc2ccccc2)c(S(=O)(=O)O)c1`, the Inhibition is 8.54% in the test on Staphylococcus aureus; 9.36% in the test on Acinetobacter baumannii; -14.68% in the test on Escherichia coli; 15.42% in the test with Klebsiella pneumoniae; 18.9% in the test with Candida albicans; 17.91% with Cryptococcus neoformans.

Regarding `CC(=O)C1C=CC(C)(C(=O)O)C2C=C(C)C(=O)C(C)(O)C12` (stereo not drawn), the Inhibition with Staphylococcus aureus is 4.72%; with Acinetobacter baumannii it was 16.27%; with Escherichia coli, 8.25%; with Klebsiella pneumoniae, 21.21%; in the test with Candida albicans it was 1.75%; with Cryptococcus neoformans, -4.78%.

Turning to `COC(=O)C1=CC(=O)N2CCN=C2S1`, the Inhibition in the test on Staphylococcus aureus is 6.62%; in the test with Acinetobacter baumannii it was 15.89%; in the test on Escherichia coli, -3.52%; in the test with Klebsiella pneumoniae it was 13.6%; with Candida albicans it was 3.42%; in the test on Cryptococcus neoformans, -1.02%.

On to `CCNc1nc(NC(C)C)nc(-c2ccncc2)n1`, for which the Inhibition in the test on Staphylococcus aureus is 6.99%; in the test with Acinetobacter baumannii, -1.34%; in the test on Escherichia coli, 9.95%; with Klebsiella pneumoniae it was 10%; in the test on Candida albicans it was 1.8%; with Cryptococcus neoformans, -10.92%.

For the molecule `Brc1csc2ncccc12`, the Inhibition in the test with Staphylococcus aureus is 8.68%; in the test with Acinetobacter baumannii, 14.4%; in the test on Escherichia coli it was -1.37%; in the test with Klebsiella pneumoniae, 10.17%; with Candida albicans, 7.21%; in the test with Cryptococcus neoformans, -5.07%.

For the molecule `CCOC(=O)Cc1cc(O)c2cc(C)ccc2n1`, the Inhibition with Staphylococcus aureus was 11.68%; in the test on Acinetobacter baumannii, -4.86%; with Escherichia coli, 11.33%; in the test with Klebsiella pneumoniae, 2.93%; in the test on Candida albicans, -1.04%; in the test with Cryptococcus neoformans, -11.29%.

Take `CCOC(=O)c1nnsc1-c1ccc(-c2snnc2C(=O)OCC)cc1`: the Inhibition with Staphylococcus aureus was 4.36%; with Acinetobacter baumannii, 3.04%; in the test with Escherichia coli, -11.2%; with Klebsiella pneumoniae, 29.27%; in the test on Candida albicans it was 6.68%; in the test on Cryptococcus neoformans, -3.34%.

In the case of `O=C1CSC(c2cccs2)N1c1nncs1` (stereo not drawn), the Inhibition in the test with Staphylococcus aureus is 13.4%; with Acinetobacter baumannii, -18.82%; in the test with Escherichia coli, 13.34%; with Klebsiella pneumoniae, 3.03%; in the test on Candida albicans it was -0.07%; with Cryptococcus neoformans, -10.32%.

Take `O=S1(=O)CCN(Cc2ccccn2)CC1`: the Inhibition with Staphylococcus aureus turned out to be 22.86%; in the test on Acinetobacter baumannii it was 16.69%; in the test with Escherichia coli, 26.77%; in the test on Klebsiella pneumoniae it was 2.99%; in the test on Candida albicans, 2.84%; with Cryptococcus neoformans it was 12.19%.

As for `O=C(O)C1OCC2(CO1)COC(C(=O)O)OC2` (stereo not drawn), the Inhibition was 10.92% in the test on Staphylococcus aureus; -13.06% in the test with Acinetobacter baumannii; 10.47% with Escherichia coli; 3.27% in the test with Klebsiella pneumoniae; 1.43% with Candida albicans; -1.34% with Cryptococcus neoformans.

For the molecule `Cc1cc(NC(=O)OC(C)C)ccc1-c1ccc(NC(=O)OC(C)C)cc1C`, the Inhibition in the test with Staphylococcus aureus was 6.05%; with Acinetobacter baumannii, 1.04%; with Escherichia coli, -21.51%; in the test with Klebsiella pneumoniae, 2.57%; in the test on Candida albicans it was 2.22%; with Cryptococcus neoformans, 33.06%.

Take `C=CCN1CCN(c2ccncc2S(=O)(=O)N2CCN(C)CC2)CC1`: the Inhibition was 11.93% in the test with Staphylococcus aureus; 5.76% in the test on Acinetobacter baumannii; 5.47% in the test on Escherichia coli; 7.93% with Klebsiella pneumoniae; -0.33% in the test on Candida albicans; -11.5% in the test on Cryptococcus neoformans.

With `Cc1cc(OCCCCOc2ccc(C#N)cc2)ccc1[N+](=O)[O-]`, the Inhibition was 20.1% in the test with Staphylococcus aureus; 6.74% with Acinetobacter baumannii; 2.94% in the test with Escherichia coli; 7.99% in the test on Klebsiella pneumoniae; 7.31% in the test on Candida albicans; -12.2% with Cryptococcus neoformans.

`NC(=O)Nc1ccc(Nc2ccccc2)cc1`: the Inhibition was 15.79% in the test with Staphylococcus aureus; -8.02% with Acinetobacter baumannii; 5.39% with Escherichia coli; 5.31% in the test with Klebsiella pneumoniae; 0.18% in the test with Candida albicans; -3.95% in the test on Cryptococcus neoformans.

`C=CCSc1n[nH]c(-c2cccs2)n1`: the Inhibition with Staphylococcus aureus was 7.65%; in the test with Acinetobacter baumannii it was 11.99%; with Escherichia coli, 1.25%; in the test on Klebsiella pneumoniae, 19.42%; with Candida albicans it was 2.69%; in the test on Cryptococcus neoformans, -4.46%.

On to `COc1cccc(/C=C2\CCc3ccccc3C2=O)c1`, for which the Inhibition in the test with Staphylococcus aureus is 5.14%; in the test with Acinetobacter baumannii it was -13.61%; with Escherichia coli it was 8.53%; in the test with Klebsiella pneumoniae, 8.43%; in the test on Candida albicans, 9.78%; with Cryptococcus neoformans, -15.01%.

On to `CC(C)(C(N)=O)c1ccccc1`, for which the Inhibition was 17.59% with Staphylococcus aureus; -10.23% with Acinetobacter baumannii; 13.36% in the test on Escherichia coli; 17.26% in the test on Klebsiella pneumoniae; -1.04% in the test with Candida albicans; -2.3% in the test with Cryptococcus neoformans.

As for `OCC(O)C1OCOC(C(O)CO)C1O` (stereo not drawn), the Inhibition is 14.61% in the test with Staphylococcus aureus; -8.42% with Acinetobacter baumannii; 9.4% in the test with Escherichia coli; 8.21% with Klebsiella pneumoniae; 0.45% in the test with Candida albicans; -5.49% with Cryptococcus neoformans.

For the origin of these results see ChEMBL document CHEMBL4296182, “CO-ADD screening of NIH NCI Diversity Set V”.
